Bioassay records deposited in PubChem by National Center for Advancing Translational Sciences (NCATS).
SW480 rereplic: A quantitative high throughput screen for small molecules that induce DNA re-replication in SW480 colon adenocarcinoma cells. SW480 DNA re-replication, Hoechst DNA content imaging, 48 h. Potency, µM (titrated, usually from 46.1 µM), usual class: activators. 1.8% of 340,000 active; note: nearly all actives have a fitted effect of over 55% in size
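SW480 cells exposed to compounds for 48 hr at 37 C, 5% CO2, then Hoechst-stained 40 min. Nuclear DNA content imaged by fluorescence scanning (405 nm excitation, 500-530 nm emission); re-replication scored as increased high-intensity nuclei.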
MCF10A rereplic: A quantitative high throughput screen for small molecules that induce DNA re-replication in MCF 10a normal breast cells; MCF 10A DNA re-replication, Hoechst nuclear intensity, 48 h; Potency, µM (series often up to 46.1 µM), actives largely listed as activators; 2.9% of 350,000 active; AID 624296, 2012; note: nearly all actives have a fitted effect of over 50% in size
TDP1 cell noCPT: qHTS for Inhibitors of human tyrosyl-DNA phosphodiesterase 1 (TDP1): qHTS in cells in absence of CPT | DT40 Tdp1-/- hTDP1 cells, no CPT, ATP luminescence, 48 h | 15% of 420,000 active | Potency, µM (doses to about 46.2 µM), most hits filed as inhibitors | AID 686978, 2013; note: nearly all actives have a fitted effect of over 55% in size
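Cells were dispensed at 400 per well, compounds added by pin tool, plates incubated ≥48 hr at 37 °C, then CellTiter-Glo added for 30 min at room temperature before luminescence reading. Line: DT40 Tdp1-/- complemented with hTDP1; camptothecin omitted.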
IL1B secr inh: qHTS for Inhibitors of Inflammasome Signaling: IL-1-beta AlphaLISA Primary Screen; 4.7% of 360,000 active; THP-1 LPS/ATP IL-1B secretion, AlphaLISA, 16 h; active compounds read low; activity change, % at 57.5 µM; AID 743279, 2014; in the data active = activity change below about -50%; inconclusive = mostly about -30% to -49%
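Secreted IL-1B measured by AlphaLISA bead assay after 16 h compound exposure of THP-1 cells; compounds (final up to 57.5 uM) added 1 h before LPS (250 ng/mL) and ATP (1.25 mM) stimulation; lower signal means less secretion.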
Chronic BCR inh: qHTS Assay to Find Inhibitors of Chronic Active B-Cell Receptor Signaling; ABC-DLBCL IkBa-CBG/CBR reporter, luminescence ratio, 4 h; Potency, µM (top dose mostly 46.1 µM), actives largely listed as inhibitors; 0.05% of 340,000 active; AID 493014, 2011; active = well fitted inhibition curve with a large enough effect in the signal ratio, with a control signal flat, not every such curve was filed as active; inconclusive = small, poorly fitted or top-dose-only effect, or effect the other way, or a change in a side signal; the % refers to the signal ratio
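Concentration-response series (up to 46 uM) were applied to TMD8 dual-reporter cells for 4 h at 37C with doxycycline. Green/red ratio, after filter-overlap correction, defined %Activity; red signal alone was normalised to basal cells and zero luminescence.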
TDP1 cell CPT: qHTS for Inhibitors of human tyrosyl-DNA phosphodiesterase 1 (TDP1): qHTS in cells in presence of CPT; chicken DT40 Tdp1-/-;hTDP1 cells + 20 nM CPT, ATP luminescence, 48 h; 12% of 420,000 active; Potency, µM (doses to about 46.2 µM), most hits filed as inhibitors; note: nearly all actives have a fitted effect of over 55% in size
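Chicken DT40 Tdp1-/- cells complemented with human TDP1, 400 cells/well, exposed to compounds plus 20 nM camptothecin for at least 48 h at 37 C; viability read as ATP content by CellTiter-Glo luminescence.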
A number is an active result. Sampled rows, rich in hits. Any-hit rate of the full collection: about 19%. Unless noted, calls come from the whole dose curve; as a rule, active = well fitted curve in the direction sought with a large enough effect; inconclusive = small, poorly fitted or top-dose-only effect, or another doubt; inactive = no such curve, though single readings can be large; an effect the other way counts as inactive or inconclusive.

Screening Nc1nc(NCc2ccco2)nc(N2CCN(Cc3ccccc3)CC2)c1[N+](=O)[O-] returned SW480 rereplic inconclusive, MCF10A rereplic inactive, TDP1 cell noCPT 18µM, IL1B secr inh inactive, Chronic BCR inh inactive and TDP1 cell CPT inconclusive.
Screening CC(C)c1ccc(NS(=O)(=O)c2cc(Br)cc3c2N(C(=O)C2CC2)CC3)cc1 returned TDP1 cell noCPT 4.6µM and TDP1 cell CPT 8.2µM.
`O=C(c1ccc(Cl)cc1)C1CCCN(C(=O)/C=C/c2ccccn2)C1` (centres undefined) gave SW480 rereplic inactive, MCF10A rereplic inactive, TDP1 cell noCPT 21µM, IL1B secr inh inactive, Chronic BCR inh inconclusive and TDP1 cell CPT 23µM.
Screening C[C@@H](CN(C)C)CN1c2ccccc2CCc2ccccc21 returned SW480 rereplic inactive and MCF10A rereplic inactive.
For COc1ccccc1N(CC(=O)Nc1cc(C)on1)S(=O)(=O)c1ccc(Cl)cc1 the results were SW480 rereplic inactive, MCF10A rereplic inactive, TDP1 cell noCPT 18µM, IL1B secr inh inactive, Chronic BCR inh inconclusive and TDP1 cell CPT 18µM.
Cc1cc(NC(=O)COn2nnc3ccc(S(C)(=O)=O)cc32)ccc1Br was read as SW480 rereplic inactive, MCF10A rereplic inactive, TDP1 cell noCPT 16µM, IL1B secr inh inactive, Chronic BCR inh inactive and TDP1 cell CPT inconclusive.
O=C1C2C3C=CC(C3)C2C(=O)N1/N=C/c1cc(Br)cc([N+](=O)[O-])c1O (centres undefined) was read as SW480 rereplic inactive, MCF10A rereplic inconclusive, TDP1 cell noCPT 23µM, IL1B secr inh inactive, Chronic BCR inh inactive and TDP1 cell CPT inconclusive.
For O=C(O)CCCc1ccc2ccc3cccc4ccc1c2c34 the results were SW480 rereplic inactive, MCF10A rereplic 16µM, TDP1 cell noCPT inactive, IL1B secr inh inactive, Chronic BCR inh inconclusive and TDP1 cell CPT inactive.
Cc1cc(C)cc(N(C(=O)c2sc(C)nc2C)C(C(=O)NCc2ccco2)c2ccccc2)c1 (centres undefined) was read as SW480 rereplic inactive, MCF10A rereplic inactive, TDP1 cell noCPT inconclusive, IL1B secr inh inactive, Chronic BCR inh inactive and TDP1 cell CPT inconclusive.
Screening Cc1c(C)n(C)c2ccc(C(=O)NCc3cccc(F)c3)cc12 returned TDP1 cell noCPT 16µM and TDP1 cell CPT 23µM.
`CC(C)(C)c1ccc(/C=N/NC(=O)C2CCCC2)cc1` gave SW480 rereplic inactive, MCF10A rereplic inactive, TDP1 cell noCPT 13µM, IL1B secr inh inactive, Chronic BCR inh inconclusive and TDP1 cell CPT 21µM.
O=C(Nc1ccc2c(c1)C(=O)N(c1ccccc1)C2=O)c1cccs1 was read as SW480 rereplic inactive, MCF10A rereplic inconclusive, TDP1 cell noCPT inconclusive, IL1B secr inh inconclusive, Chronic BCR inh inactive and TDP1 cell CPT inactive.
O=C(NCCCN1CCN(c2ccccc2F)CC1)c1cc2c(Cl)nc3ccccc3c2s1 was read as TDP1 cell noCPT 14.6µM and TDP1 cell CPT 16.4µM.
Screening Cc1cccnc1NC(=O)Nc1cccc(Cl)c1 returned SW480 rereplic inconclusive, MCF10A rereplic inactive, TDP1 cell noCPT inactive, IL1B secr inh inactive, Chronic BCR inh inconclusive and TDP1 cell CPT inactive.
`CC(=O)c1nnn(-c2nc(C#N)nc(N3CCOCC3)n2)c1C` gave TDP1 cell noCPT inconclusive and TDP1 cell CPT inactive.
CCOc1cc(N2CCOCC2)c(OCC)cc1NC(=O)C(NC(=O)c1ccco1)C(C)C (centres undefined) was read as SW480 rereplic inactive, MCF10A rereplic inactive, TDP1 cell noCPT 12µM, IL1B secr inh inactive, Chronic BCR inh inactive and TDP1 cell CPT inactive.
